An excerpt weighted towards active compounds, which were near 3.5% of everything screened.
Myeloid diff MLP – myeloid differentiation induction | ER-HoxA9 myeloid progenitors, lysozyme-GFP differentiation, flow cytometry | calls only at 10 µM | actives 1% (n = 360,000) | AID 624256;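 active means normalized GFP-positive differentiation at or above the plate's own cutoff, the solvent-only control mean plus 3 SD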;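 further: cells exposed to compound for four days before flow analysis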
CHRM1 agonist – agonists of human M1 muscarinic receptor; CHO-K1 hM1, Fluo-8 calcium fluorescence, agonist mode; 0% DMSO, 100% acetylcholine EC100; activation, % at 3 µM; actives 0.33% (n = 360,000);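 active means activation above the run's mean compound activation plus 3 SD, cut at about 16% in these data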;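 further: peak over basal fluorescence ratio within a 140 s kinetic read after compound addition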
Target sequence (P11229 whole entry, looked up): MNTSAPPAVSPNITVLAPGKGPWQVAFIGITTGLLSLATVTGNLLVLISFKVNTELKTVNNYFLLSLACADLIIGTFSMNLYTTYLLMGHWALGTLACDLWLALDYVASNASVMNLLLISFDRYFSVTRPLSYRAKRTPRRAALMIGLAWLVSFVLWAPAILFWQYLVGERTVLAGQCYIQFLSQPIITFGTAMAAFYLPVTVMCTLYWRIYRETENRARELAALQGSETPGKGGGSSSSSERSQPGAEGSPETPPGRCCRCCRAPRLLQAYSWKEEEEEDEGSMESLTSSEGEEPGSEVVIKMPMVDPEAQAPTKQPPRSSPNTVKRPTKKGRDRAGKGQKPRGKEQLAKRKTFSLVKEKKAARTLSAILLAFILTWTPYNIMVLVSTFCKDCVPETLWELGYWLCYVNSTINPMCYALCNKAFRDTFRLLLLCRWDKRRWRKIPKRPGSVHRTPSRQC
M1 antag – human CHRM1 antagonism; CHO-K1 hM1, Fluo-8 calcium fluorescence, ACh EC80 antagonist; inhibition, % at 3 µM; actives 1.3% (n = 360,000);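 active means percent inhibition above its own plate's cutoff, namely the mean of that plate's compound wells plus 3 SD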;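 further: peak over basal fluorescence ratio during 140 s after agonist addition; 0% = ACh EC80 plus DMSO and 100% = DMSO alone without agonist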
ATG4B inh – inhibitors of human ATG4B cysteine protease; ATG4B cleavage of LC3-PLA2, NBD-HPC fluorescence, 1 h; inhibition, % at 8.33 µM; actives 0.51% (n = 340,000); in the data active means inhibition above about 40%
SKN-1 inh – blocks SKN-1 activity in C. elegans; C. elegans VP596 Pgst-4::GFP/RFP ratio, acrylamide-induced, 24 h; AID 624304; actives 0.49% (n = 360,000); inhibition, % at 21.8 µM;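 active means interference check ratio from 0.5 to 1.5 plus GFP to RFP signal ratio inhibition reaching or exceeding a fixed threshold, cut at about 30% in these data, passing the limit was not always enough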
CHRM1 PAM – potentiates human M1 receptor response to acetylcholine. AID 588819. activation, % at 3 µM. P11229. actives 0.088% (n = 360,000). CHO-K1 hM1, Fluo-8 calcium fluorescence, ACh EC20; 0% = ACh EC20, 100% = maximal ACh; in the data active means activation above about 19%, passing the limit was not always enough
Myeloid diff – myeloid differentiation induction; shares compounds with Myeloid diff MLP; ER-HoxA9 myeloid progenitors, GFP/Mac1 double-positive flow; calls only; actives 2% (n = 2,300); AID 651706;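 active means share of green or green-and-red cells above 9 and 9% in run 1 or 4 and 3% in run 2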
GFP autofluor – counter-screen for myeloid differentiation promoters: compound fluorescence. actives 7.4% (n = 2,300). ER-HoxA9 myeloid progenitors, no estrogen, GFP autofluorescence flow cytometry; vehicle wells 0%, positive control 100%. shares compounds with Myeloid diff MLP. fluorescence response, % (no concentration beside the values);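 active means over 5% cells positive for green fluorescent reporter, or over 2% positive for both it and APC stain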;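 further: range taken on the double positive population between DMSO and positive control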
The depositor's hits bear a star; i = inactive; ? = inconclusive; nt = no result shown; + = active, no number.

SMILES | Myeloid diff MLP | CHRM1 agonist | M1 antag | ATG4B inh | SKN-1 inh | CHRM1 PAM | Myeloid diff | GFP autofluor
Brc1ccc(-c2cnc3n2CCCC3)cc1 | i | -5 | 9 | -3 | -10 | -18 | nt | nt
CCN(C(=O)COC(=O)c1[nH]c(C)c(C(C)=O)c1C)c1c(N)n(Cc2ccccc2)c(=O)[nH]c1=O | i | -2 | -12 | 6 | -20 | 14 | nt | nt
CCCCCCN1C[C@@H](O)[C@H](n2cc(-c3ccc(F)cc3)nn2)C[C@@H]1c1ccc(C)cc1 | i | -3 | -2 | nt | 17 | -1 | nt | nt
COc1ccc(C(CNC(=O)COc2ccccc2C#N)N2CCOCC2)cc1 (centres undefined) | + | -4 | 2 | 2 | 7 | -2 | i | 0
COc1ccc(C(CCNCc2ccccc2)c2ccc(F)cc2)cc1 (centres undefined) | i | -6 | 11 | 8 | 0 | -7 | i | 2
C=CCNC(=O)COc1ccc(N(C)S(=O)(=O)c2ccc(NC(C)=O)cc2)cc1 | i | 1 | -13 | -4 | -12 | 13 | i | 0
O=C(NNC(=O)C12CC3CC(CC(C3)C1)C2)c1ccccc1[N+](=O)[O-] | i | -1 | -5 | -6 | 12 | 3 | i | 0
COc1cc(NCCCNC(C)C)c2nccc(C)c2c1 | + | -4 | -11 | -1 | 11 | 6 | i | 0
CCOc1cccc(/C=N/NC(=O)c2cc(-c3cccn3C)n[nH]2)c1O | + | -6 | -12 | 13 | 9 | 7 | i | 0
O=C(CSc1nc2ccsc2c(=O)n1NC(=O)c1ccccc1)Nc1nccs1 | + | -6 | -12 | 8 | 9 | 5 | i | 0
Cn1c(=O)c2cc(NC(=O)NCc3ccc(F)cc3)ccc2n1C/C=C/c1ccccc1 | + | -4 | -16 | nt | 2 | 10 | + | 0
COc1cccc(NC(=O)CN(C)C(=O)CC2CCCC2)c1 | i | -2 | -11 | -8 | 11 | 5 | i | 0
CN(C)S(=O)(=O)c1ccc(NC(=O)C2CCCN(C(=O)c3ccc(Cl)cc3)C2)cc1 (centres undefined) | i | -5 | -8 | -5 | 3 | 11 | nt | nt
Clc1cccc(-c2cc3nc4c(c(NCc5ccco5)n3n2)CCCC4)c1 | + | -8 | 4 | 1 | 25 | -9 | i | 0
Cn1c(=O)c2cc(NC(=O)CCc3ccc(O)cc3)ccc2n1Cc1cccc(C(F)(F)F)c1 | + | -1 | -11 | nt | 12 | 6 | i | 1
CCNCCNC(=O)c1c(O)c2cccc3c2n(c1=O)CCC3 | i | -5 | -8 | 3 | -10 | 7 | i | 0
O=C(/C=C/c1ccccc1)OCN1C(=O)c2ccccc2C1=O | i | -3 | 6 | 4 | 8 | -6 | nt | nt
Cc1ccc2c(C)nc(Nc3nc(CSc4nnc(C)s4)cc(=O)[nH]3)nc2c1 | i | -7 | 2 | -17 | 2 | -2 | nt | nt
O=C(Cc1ccccc1)NC(CSSCC(NC(=O)Cc1ccccc1)C(=O)O)C(=O)O (centres undefined) | i | -2 | -15 | 1 | 0 | 12 | nt | nt
Cc1cc(C)n2ncc(C(=O)NCc3cccnc3)c2n1 | + | -5 | 2 | -6 | 18 | -4 | i | 0
O=C(c1nn(Cc2ccccc2)c(=O)c2ccccc12)N1CCc2ccccc2C1 | i | -4 | 10 | 20 | 6 | -12 | nt | nt
CCN1/C(=N\N)c2cccc3cccc1c23 | + | 0 | 8 | -8 | 61 | 2 | i | 94*
COc1cc(CNc2ccc3[nH]c(=O)[nH]c3c2)ccc1OCc1ccc(Cl)cc1 | i | -4 | -6 | -4 | -9 | 1 | i | 0
Cc1ncsc1CCSc1nc2ccccc2c(=O)n1C | i | 4 | 0 | -4 | -1 | -9 | i | 0
Cc1nc2c(oc3ccccc32)c(=O)o1 | + | -4 | -5 | 4 | -3 | 10 | i | 0
SMILES | Myeloid diff MLP | CHRM1 agonist | M1 antag | ATG4B inh | SKN-1 inh | CHRM1 PAM | Myeloid diff | GFP autofluor
Cc1ccc([N+](=O)[O-])cc1N=C(c1cccc(Br)c1)N1CCOCC1 | i | -5 | -27 | -7 | 8 | 1 | nt | nt
O=C1c2ccccc2C(=O)N1CCCON1C(=O)c2ccccc2C1=O | i | -10 | -13 | -7 | -2 | 10 | nt | nt
CS(=O)(=O)Nc1cccc(NC(=O)C2Cc3c(-c4ccccc4)ccnc3O2)c1 (centres undefined) | + | 1 | -17 | nt | -2 | 4 | i | 0
O=C(CCNS(=O)(=O)c1ccc2c(c1)CCC(=O)N2)NCc1ccc2c(c1)OCO2 | i | -2 | -18 | -3 | -5 | 8 | i | 1
CC(C)CN(C(=O)COC(=O)C12CC3CC(CC(C3)C1)C2)c1c(N)n(Cc2ccccc2)c(=O)[nH]c1=O | + | -2 | 2 | -6 | 10 | 4 | i | 9.5*
Cc1cc(Br)c(S(=O)(=O)n2nnc3ccccc32)cc1C | i | -3 | -2 | -1 | 6 | 2 | i | 4
COc1ccc(NC(=O)c2ccc([N+](=O)[O-])o2)cc1 | + | 1 | -6 | 4 | 9 | 12 | i | 0
COc1cc(NCc2ccccc2)c2ncn(C(C)C)c2c1 | i | 0 | 11 | -4 | 29 | -5 | nt | nt
CN1CCN(c2ccccc2/C=C2/C(=O)Nc3ccccc32)CC1 | i | -11 | 89* | 3 | -9 | -30 | i | 83*
CC(=O)Nc1ccc(-c2ccnc3c2CC(C(=O)Nc2cccc(N(C)C)c2)O3)cc1 (centres undefined) | + | -4 | -17 | nt | -2 | 6 | i | 0
Cn1nc([N+](=O)[O-])c(C(C#N)c2ccccn2)c(Cl)c1=O (centres undefined) | ? | -1 | -7 | -4 | 12 | 6 | nt | nt
CCN(CCO)C(=O)C(c1ccccc1)c1ccccc1 | i | -3 | -2 | -6 | 12 | 10 | nt | nt
Cc1ccc(CS(=O)Cc2ccc(C(=O)NCc3ccc(OC(C)C)cc3)o2)cc1 (centres undefined) | i | -2 | -6 | -5 | 24 | 5 | nt | nt
CCCCN(C(=O)c1ccc(-c2ccc([N+](=O)[O-])cc2)o1)c1c(N)n(CCCC)c(=O)[nH]c1=O | nt | -4 | 3 | 12 | 10 | 0 | nt | nt
CCOc1ccccc1NC(=O)CSc1nc2c(c(=O)n(C)c(=O)n2C)n1C | i | -2 | -13 | -6 | 0 | 10 | nt | nt
